A short description of experiment [1]: qHTS assay to identify small molecule antagonists of the androgen receptor (AR) signaling pathway using the MDA cell line in the presence of 0.5 nM R1881 - cell viability counter screen (AID 1259242). Further: nearly all actives have a fitted effect of over 45% in size. The gist of the method:
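MDA-kb2 cells (human breast carcinoma, stably carrying MMTV-luciferase reporter) were exposed to compounds with 0.5 nM R1881 (final) for 16 hr at 37C, 0% CO2; viability then read as live-cell protease fluorescence (CellTiter-Fluor, 30 min) in the same wells.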

Experiment [2] has as its target Estrogen receptor (Homo sapiens) (UniProt P03372). Kind of experiment: qHTS assay to identify small molecule antagonists of the estrogen receptor alpha (ER-alpha) signaling pathway using the BG1 cell line in the presence of 0.1 nM 17-beta-estradiol (AID 1259244). Further: nearly all actives have a fitted effect of over 50% in size. Further: potency means the concentration at half of the fitted maximal effect. The gist of the method:
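VM7Luc4E2 cells (endogenous full-length ER-alpha, stable 4xERE-luciferase) were grown 5 days in phenol red-free medium with charcoal-stripped FBS, then exposed 22 h at 37C to compounds plus 0.1 nM (final) 17beta-estradiol; ONE-Glo luminescence read-out.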
On the technique in general: qHTS replaces the single test concentration by a dilution series.

A short description of experiment [3]: qHTS assay to identify small molecule HDAC inhibitors (AID 1259364). Further: top concentration of the series differs between compounds; nearly all actives have a fitted effect of over 45% in size. The gist of the method:
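Wild-type HCT-116 cells were plated overnight, exposed to compounds for 2 h at 37 °C, then given HDAC-Glo class I/II luminogenic reagent for 30 min at room temperature before luminescence was read.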

Experiment [4] in a line: qHTS assay to identify small molecule HDAC inhibitors - cell viability counter screen (AID 1259365). Further: series mostly up to about 92 µM; nearly all actives have a fitted effect of over 50% in size. Summed up: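 CellTiter-Glo luminescence (30 min, room temperature) reported viability after a 2 h compound exposure at 37 C. Cells: wild-type HCT-116, 1,500 per well, seeded the night before.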
A short description of experiment [5]: qHTS assay to identify small molecule agonists of the sonic hedgehog signaling (Shh) pathway - cell viability counter screen (AID 1259366). Further: nearly all actives have a fitted effect of over 50% in size. Further: potency means the concentration at half of the fitted maximal effect. Summed up:
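Cytotoxicity counter screen: CellTiter-Fluor reagent added after 23 h compound exposure, then 1 h at 37C and fluorescence read. Cells were 3T3 Gli1-Luc, seeded 2,000 per well and dosed 4 h post-plating.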

A short description of experiment [6]: qHTS assay to identify small molecule antagonists of the sonic hedgehog signaling (Shh) pathway - cell viability counter screen (AID 1259367). Further: nearly all actives have a fitted effect of over 55% in size. Further: potency means the concentration at half of the fitted maximal effect. The gist of the method: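 Cells: 3T3 Gli1-Luc, 2,000/well, 4 hr pre-incubation. Compounds in DMSO, then conditioned medium. Incubation 24 hr, 37C, 5% CO2. CellTiter-Fluor at 23 hr, 1 hr, fluorescence.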
A short description of experiment [7]: qHTS assay to identify small molecule agonists of the sonic hedgehog signaling (Shh) pathway (AID 1259368; calls by dose curve; further: series mostly up to about 92 µM; nearly all actives have a fitted effect of over 15% in size). Summed up: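 NIH/3T3-derived 3T3Gli1-Luc cells carrying a stably integrated Gli1 response element–firefly luciferase reporter were plated, left 4 hr at 37 C, then given compounds in DMSO for 24 hr. Luminescence was read 30 min after adding luciferase reagent.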

Experiment [8] can be described thus: qHTS assay to identify small molecule agonists of the androgen receptor (AR) signaling pathway in the presence of an antagonist - cell viability counter screen (AID 1259379). Further: series mostly up to about 92 µM; nearly all actives have a fitted effect of over 25% in size. Summed up:
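MDA-kb2 human breast carcinoma cells (stable MMTV-luciferase, AR/GR responsive) were seeded 3,000 cells/well, pre-incubated 5 hr at 37C without CO2, then given 3.0uM nilutamide and compounds at 15 concentrations for 16 hr. Viability was read by CellTiter-Fluor fluorescence.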

Experiment [9] is described as follows: qHTS assay to identify small molecule agonists of the estrogen receptor beta (ER-beta) signaling pathway - cell viability counter screen (AID 1259380). Further: nearly all actives have a fitted effect of over 30% in size. Further: potency means the concentration at half of the fitted maximal effect. Summed up: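 ER-beta-UAS-bla HEK293T cells in medium with 2% charcoal-stripped FBS were preincubated 6 hr at 37C, dosed with compound in DMSO for 16 hr, then after the bla read, CellTiter-Glo was added for 30 min at room temperature; luminescence recorded.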

Experiment [10] can be described thus: qHTS assay to identify small molecule antagonists of the estrogen receptor beta (ER-beta) signaling pathway - cell viability counter screen (AID 1259382). Further: nearly all actives have a fitted effect of over 55% in size. Further: potency means the concentration at half of the fitted maximal effect. Summed up:
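ER-beta-UAS-bla HEK293T cells (2,000/well, 2% charcoal-stripped FBS) were pre-incubated 6 hr at 37C, then given compound plus 1nM final 17-beta-estradiol for 16 hr. Viability was read in the same wells by CellTiter-Glo luminescence after 30 min at room temperature.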

The target in experiment [11] is Estrogen receptor (Homo sapiens) (UniProt P03372). Kind of experiment: qHTS assay to identify small molecule agonists of the estrogen receptor alpha (ER-alpha) signaling pathway in the presence of an antagonist (AID 1259383; calls by dose curve; further: top concentration of the series differs between compounds; nearly all actives have a fitted effect of over 15% in size). Summed up: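 VM7Luc4E2 cells (endogenous full-length ER-alpha, 4×ERE-luciferase) were precultured 5 days in phenol red-free medium with 10% charcoal-stripped FBS, given 10.0nM ICI-182,780 (final), then treated with compounds at 15 concentrations for 22hr at 37C; luminescence read with ONE-Glo.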

Experiment [12] can be described thus: qHTS assay to identify small molecule agonists or antagonists of the thyroid stimulating hormone receptor (TSHR) signaling pathway - wild type cell line counter screen (AID 1259384; calls by dose curve). The gist of the method: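 Counter screen in untransfected Hek293: compounds (15-point titration, triplicate) plus phosphodiesterase inhibitor Ro20-1724 added after 18 h plating; 30 min RT. Intracellular cAMP via competitive d2/cryptate immunoassay, 1 h incubation.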

Experiment [13] deals with Thyrotropin receptor (Homo sapiens) (UniProt P16473). In words: qHTS assay to identify small molecule antagonists of the thyroid stimulating hormone receptor (TSHR) signaling pathway (AID 1259385; calls by dose curve; further: nearly all actives have a fitted effect of over 20% in size). The gist of the method: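 Antagonist mode: compound-treated TSHR-expressing HEK293 cells were stimulated with 1.5 ng/mL TSH (final) in presence of Ro20-1724 for 30 min at RT. HTRF cAMP detection after 1 h; each compound tested at 15 concentrations, triplicate.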

The nature of experiment [14]: qHTS assay to identify small molecule agonists of the estrogen receptor alpha (ER-alpha) signaling pathway in the presence of an antagonist - cell viability counter screen (AID 1259386). Further: series mostly up to about 92 µM; nearly all actives have a fitted effect of over 30% in size. The gist of the method: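 VM7Luc4E2 cells (endogenous full-length ER-alpha, 4×ERE-luciferase) were held 5 days in phenol red-free medium with 10% charcoal-stripped FBS, plated, then given 10.0nM ICI-182,780 and compounds at 15 concentrations for 22hr at 37C; viability read by CellTiter-Fluor fluorescence.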

Experiment [15] deals with Estrogen receptor beta (Homo sapiens) (UniProt Q92731). In words: qHTS assay to identify small molecule agonists of the estrogen receptor beta (ER-beta) signaling pathway (AID 1259377; active means well fitted activation curve with a large enough effect in the signal ratio in the repeat runs, not every such curve was filed as active; the % refers to the signal ratio). Summed up: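 Ratiometric beta-lactamase FRET read-out came after 2 h substrate loading at room temperature. It followed 16 h compound treatment at 37C of GripTite HEK293T cells carrying a UAS-bla reporter, plated in 2% charcoal-stripped FBS medium.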

Experiment [16] shares this target. Kind of experiment: qHTS assay to identify small molecule antagonists of the estrogen receptor beta (ER-beta) signaling pathway (AID 1259378; active means well fitted inhibition curve with a large enough effect in the signal ratio in the repeat runs, not every such curve was filed as active; the % refers to the signal ratio). Summed up: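 Antagonist mode: compounds added to beta-lactamase reporter HEK293T ER-beta-UAS cells stimulated with E2 (1nM final), 16 hr at 37C. LiveBLAzer B/G FRET substrate, 2 hours room temperature, fluorescence read-out.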

A short description of experiment [17]: qHTS assay to identify small molecule antagonists of the sonic hedgehog signaling (Shh) pathway (AID 1259369; calls by dose curve; further: nearly all actives have a fitted effect of over 45% in size). Summed up: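 NIH/3T3-derived 3T3Gli1-Luc cells with stably integrated Gli1-Luc reporter were preincubated 4hr at 37 C, then given compounds in DMSO plus Shh conditioned medium and incubated 24hr. Firefly luciferase luminescence read after 30min reagent at room temperature.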

Several values for one entry are separate records, joined by “and”; a condition that tells them apart may be missing. Identical values can stand only once. Inconclusive results are not listed. The source holds several records for some structures; these can differ, active in one and inactive in another. Activity calls are given as the source filed them. Unless noted, the call rests on the fitted dose curve; in most records, active means well fitted curve in the direction sought with a large enough effect in the repeat runs; inconclusive means weak or mixed curves; inactive means no such curve, though single readings can be large; an effect the other way counts as inactive or inconclusive.

Estrogen receptor beta (Homo sapiens), sequence (Q92731 whole entry, looked up): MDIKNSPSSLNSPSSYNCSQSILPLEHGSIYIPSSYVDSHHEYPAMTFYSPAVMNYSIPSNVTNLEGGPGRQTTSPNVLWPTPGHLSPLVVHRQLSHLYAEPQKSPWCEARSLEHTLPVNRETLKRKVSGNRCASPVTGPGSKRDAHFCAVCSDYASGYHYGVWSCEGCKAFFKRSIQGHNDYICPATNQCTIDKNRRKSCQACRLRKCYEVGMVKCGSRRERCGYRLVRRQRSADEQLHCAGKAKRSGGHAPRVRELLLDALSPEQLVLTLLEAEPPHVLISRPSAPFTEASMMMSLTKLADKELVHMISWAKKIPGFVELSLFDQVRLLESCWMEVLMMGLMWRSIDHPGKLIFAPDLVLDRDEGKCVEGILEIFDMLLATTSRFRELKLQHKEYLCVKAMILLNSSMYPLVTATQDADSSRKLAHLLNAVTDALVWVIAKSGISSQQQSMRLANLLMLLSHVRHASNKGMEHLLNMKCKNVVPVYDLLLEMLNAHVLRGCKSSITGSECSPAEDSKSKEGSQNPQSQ
Estrogen receptor (Homo sapiens), sequence (P03372 whole entry, looked up): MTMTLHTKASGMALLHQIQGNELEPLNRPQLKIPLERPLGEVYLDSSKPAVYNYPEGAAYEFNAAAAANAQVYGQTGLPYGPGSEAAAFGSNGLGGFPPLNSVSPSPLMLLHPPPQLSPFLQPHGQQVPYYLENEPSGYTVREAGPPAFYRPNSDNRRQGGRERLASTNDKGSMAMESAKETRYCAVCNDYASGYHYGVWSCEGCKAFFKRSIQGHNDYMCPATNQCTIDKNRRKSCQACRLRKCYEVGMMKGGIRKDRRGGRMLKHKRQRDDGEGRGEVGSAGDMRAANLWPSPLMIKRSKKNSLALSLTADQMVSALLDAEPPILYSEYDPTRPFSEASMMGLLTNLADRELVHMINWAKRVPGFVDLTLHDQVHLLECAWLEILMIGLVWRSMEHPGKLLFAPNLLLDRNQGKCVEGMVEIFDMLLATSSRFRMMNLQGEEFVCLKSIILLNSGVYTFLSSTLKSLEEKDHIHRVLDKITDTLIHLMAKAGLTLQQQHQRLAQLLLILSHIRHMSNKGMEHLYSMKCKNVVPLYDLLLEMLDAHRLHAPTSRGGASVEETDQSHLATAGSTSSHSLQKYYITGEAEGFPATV
Thyrotropin receptor (Homo sapiens), sequence (P16473 whole entry, looked up): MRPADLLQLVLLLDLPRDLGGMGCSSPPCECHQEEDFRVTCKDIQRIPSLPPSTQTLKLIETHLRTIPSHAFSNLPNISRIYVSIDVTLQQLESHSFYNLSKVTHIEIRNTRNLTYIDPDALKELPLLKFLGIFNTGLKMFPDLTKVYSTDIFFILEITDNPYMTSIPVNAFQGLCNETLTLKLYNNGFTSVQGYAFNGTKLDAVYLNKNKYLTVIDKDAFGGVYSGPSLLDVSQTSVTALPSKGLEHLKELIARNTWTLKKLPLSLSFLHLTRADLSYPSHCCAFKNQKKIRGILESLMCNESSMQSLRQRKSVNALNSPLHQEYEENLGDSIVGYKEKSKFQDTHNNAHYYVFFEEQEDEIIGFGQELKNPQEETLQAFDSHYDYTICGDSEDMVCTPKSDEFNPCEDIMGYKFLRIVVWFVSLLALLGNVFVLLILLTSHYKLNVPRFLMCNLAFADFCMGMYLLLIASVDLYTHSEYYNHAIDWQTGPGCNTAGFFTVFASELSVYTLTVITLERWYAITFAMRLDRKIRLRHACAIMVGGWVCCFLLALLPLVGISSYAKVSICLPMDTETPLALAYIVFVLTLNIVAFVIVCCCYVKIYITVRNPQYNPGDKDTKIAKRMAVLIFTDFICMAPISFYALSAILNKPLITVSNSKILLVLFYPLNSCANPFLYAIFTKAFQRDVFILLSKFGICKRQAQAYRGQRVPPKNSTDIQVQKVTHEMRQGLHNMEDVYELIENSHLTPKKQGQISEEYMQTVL

Take `CCOC(=O)C(C)Oc1ccc(Oc2cnc3cc(Cl)ccc3n2)cc1` (stereo not drawn): the Potency result in [1], in experiment [2], in experiment [3], in experiment [5], in experiment [6] and in [7] was “inactive” throughout. Also, the Potency entry in experiment [8], in experiment [9], in experiment [10], in [11], in experiment [12] and in experiment [13] was “inactive” in each case. Further, the Potency entry in [14] is “inactive”. For the same molecule, the call in experiment [4] was inactive.
On to `C1CN(SSN2CCOCC2)CCO1`, for which the Potency entry in experiment [1], in [2], in experiment [3], in experiment [7], in experiment [8] and in [10] was “inactive” each time. Also, the Potency entry in [11], in experiment [12] and in experiment [13] was “inactive” in each case. Also, the outcome in [4] was inactive. Further, the Potency in experiment [5] is 53.9 µM (active) and 48.6 µM (active); in experiment [6], 48.1 µM (active) and 61.1 µM (active); in [9], “inactive and 48.6 µM (active)”.
For the molecule `CCCCCCCCCCCCO`, the Potency entry in experiment [1], in experiment [2], in experiment [3], in experiment [5], in experiment [6] and in [7] was “inactive” each time. Further, the Potency entry in experiment [15], in [16], in experiment [8], in [9], in experiment [10] and in [11] was “inactive” in each case. In addition, the Potency result in experiment [12] and in [13] was “inactive” in each case. In experiment [4], the molecule was classed as inactive.
Consider `CC(=O)OC(C)C`, for which the Potency result in [1], in experiment [2], in experiment [3], in experiment [5], in experiment [6] and in [7] was “inactive” in each case. Further, the Potency entry in experiment [17], in experiment [15], in experiment [16], in [8], in experiment [9] and in experiment [10] was “inactive” throughout. For the same molecule, the Potency entry in [11], in experiment [13] and in experiment [14] was “inactive” throughout. In addition, in experiment [4], the outcome was inactive.
On to `Cc1ccc([N+](=O)[O-])c(C)c1`, for which the Potency entry in experiment [1], in [5], in experiment [6], in experiment [7], in experiment [17] and in [8] was “inactive” each time. Further, the Potency entry in experiment [11], in experiment [13] and in experiment [14] was “inactive” throughout. For the same molecule, the Potency in experiment [2] is 6.11 µM (active) and inactive; in [9], 6.11 µM (active) and inactive; in experiment [10], 8.63 µM (active) and inactive. The result in [4] was inactive.
Turning to `CCCCCCC(C)O` (stereo not drawn), the Potency entry in [1], in experiment [2], in [3], in experiment [5], in experiment [6] and in experiment [7] was “inactive” throughout. The Potency entry in experiment [17], in experiment [15], in experiment [16], in [8], in [9] and in experiment [10] was “inactive” throughout. Also, the Potency entry in experiment [11] and in [14] was “inactive” throughout. For the same molecule, the molecule was classed as inactive in experiment [4].
As to `O=S1(=O)CCCO1`, the Potency result in experiment [1], in experiment [2], in experiment [5], in experiment [6], in experiment [7] and in [15] was “inactive” in each case. The Potency entry in experiment [16], in experiment [8], in experiment [9], in [10], in experiment [11] and in [12] was “inactive” throughout. Further, the Potency entry in experiment [13] and in [14] was “inactive” each time. Further, the outcome in experiment [4] was inactive.
As to `O=C1CCc2ccccc2O1`, the Potency entry in experiment [1], in experiment [2], in experiment [3], in [5], in [6] and in [7] was “inactive” each time. Moreover, the Potency entry in experiment [17], in experiment [15], in experiment [16], in [8], in experiment [9] and in experiment [10] was “inactive” in each case. Moreover, the Potency entry in [11] and in experiment [13] was “inactive” each time. For the same molecule, the result in experiment [4] was inactive.
Take `CCCCCC1C(=O)CCC1CC(=O)OC` (stereo not drawn): the Potency entry in experiment [1], in experiment [2], in experiment [5], in experiment [6], in [7] and in experiment [17] was “inactive” each time. The Potency entry in experiment [8], in [9], in experiment [10], in [11] and in experiment [13] was “inactive” in each case. Also, the molecule was classed as inactive in [4].

The record behind these values is PubChem BioAssay (Tox21).
